Source: PubChem (Broad Institute)
IDE exosite FP – exo-site inhibitors of human IDE, primary screen, biochemical, fluorescence anisotropy, probe displacement; Insulin-degrading enzyme (Homo sapiens), P14735; purified IDE, FL-6b probe fluorescence polarization; stronger effect = lower value; z-score at 20 µM; actives 6.3% (n = 17,000); AID 1259349, 2017;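 active = z-score of -3 or lower, meaning strong loss of probe binding signal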;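 note: His-tagged human IDE residues 42-1019 made in E. coli with 30 nM FL-6b probe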
Target sequence (P14735 42-1019 limits assumed): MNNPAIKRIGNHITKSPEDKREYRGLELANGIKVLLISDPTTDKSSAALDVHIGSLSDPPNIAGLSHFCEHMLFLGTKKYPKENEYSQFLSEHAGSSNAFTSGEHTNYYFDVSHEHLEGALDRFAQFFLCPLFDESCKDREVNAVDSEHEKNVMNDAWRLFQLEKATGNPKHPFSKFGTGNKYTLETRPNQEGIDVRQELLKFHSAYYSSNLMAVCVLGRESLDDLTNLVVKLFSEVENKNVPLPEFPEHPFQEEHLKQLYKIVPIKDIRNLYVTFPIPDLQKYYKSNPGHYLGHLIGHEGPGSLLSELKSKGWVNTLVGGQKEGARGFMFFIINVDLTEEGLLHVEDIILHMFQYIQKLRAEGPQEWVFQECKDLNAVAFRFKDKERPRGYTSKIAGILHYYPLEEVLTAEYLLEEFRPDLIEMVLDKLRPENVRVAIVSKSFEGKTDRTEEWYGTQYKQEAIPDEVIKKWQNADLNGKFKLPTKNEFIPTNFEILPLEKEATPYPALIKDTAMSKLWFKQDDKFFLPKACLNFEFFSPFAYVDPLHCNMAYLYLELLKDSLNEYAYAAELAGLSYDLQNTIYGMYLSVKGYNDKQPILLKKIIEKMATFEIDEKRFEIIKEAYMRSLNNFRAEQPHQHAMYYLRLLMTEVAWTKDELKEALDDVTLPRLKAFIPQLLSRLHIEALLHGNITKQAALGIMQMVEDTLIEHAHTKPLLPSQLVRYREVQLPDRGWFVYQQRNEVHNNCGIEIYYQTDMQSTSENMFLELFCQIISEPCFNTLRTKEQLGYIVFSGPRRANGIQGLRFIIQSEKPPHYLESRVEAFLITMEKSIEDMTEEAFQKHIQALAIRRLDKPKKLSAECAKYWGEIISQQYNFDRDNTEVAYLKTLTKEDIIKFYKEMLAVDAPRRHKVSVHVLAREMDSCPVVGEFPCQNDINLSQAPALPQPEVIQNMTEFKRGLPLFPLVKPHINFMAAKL
An asterisk follows results filed as active. The sample as a whole holds a higher share of hits than the screen did.

SMILES	IDE exosite FP
CC(=O)N1CCCCN2[C@H](CO)[C@@H](c3ccc(C#Cc4ccccc4F)cc3)[C@@H]2C1	-7.5*
Cc1cccc(-c2ccc([C@@H]3[C@H]4CN(Cc5cncnc5)CCCCN4[C@H]3CO)cc2)c1	-4.7*
O=C(C[C@H]1CC[C@@H]2[C@H](COC[C@@H](O)CN2Cc2ccc(Oc3ccccc3)cc2)O1)N1CCN(c2ccccc2)CC1	1.1
Cc1ccccc1-c1ccc([C@H]2[C@H]3CN(C(=O)Nc4ccc(F)cc4)CC(=O)N3[C@H]2CO)cc1	-7*
CCN(C[C@@H]1N[C@H](CO)[C@H]1c1ccc(-c2cccc(C#N)c2)cc1)C(=O)COC	3.3
COc1ccccc1-c1ccc([C@@H]2[C@@H](C#N)N(C(=O)C3CCC3)[C@@H]2CO)cc1	-12*
COc1ccccc1-c1ccc([C@H]2[C@@H](CO)N3CCCCN(C(=O)c4cccnc4)C[C@H]23)cc1	-13*
O=C(Cc1ccccn1)N1CC(=O)N2[C@@H](CO)[C@H](c3ccc(-c4ccc(F)cc4)cc3)[C@@H]2C1	1.4
COc1ccc(-c2ccccc2[C@@H]2[C@@H](C#N)N(C(=O)C3CCOCC3)[C@H]2CO)cc1	0.81
O=C(Cc1ccccn1)N1CC(=O)N2[C@H](C1)[C@H](c1ccc(C#CC3CCCCC3)cc1)[C@@H]2CO	-1.3
C[C@H]1CN([C@@H](C)CO)C(=O)c2cc(NC(=O)C3CCCCC3)ccc2O[C@H]1CN(C)Cc1ccc2c(c1)OCO2	0.36
Cc1ccccc1-c1ccc([C@H]2[C@@H](CO)N3CCCCN(S(=O)(=O)c4cn(C)cn4)C[C@@H]23)cc1	-3.4*
Cc1ccccc1-c1ccc([C@@H]2[C@@H](CO)N3C(=O)CN(C(=O)c4ccc(F)cc4)C[C@H]23)cc1	-0.12
COc1cccc(C#Cc2ccc([C@@H]3[C@@H](C#N)N(C(=O)C4CCCCC4)[C@H]3CO)cc2)c1	2.4
CCCNC(=O)N1[C@H](CO)[C@H](c2ccc(-c3cccc(OC)c3)cc2)[C@@H]1C#N	-1.2
N#C[C@@H]1[C@H](c2ccc(-c3ccccc3F)cc2)[C@@H](CO)N1C(=O)C1CCC1	-0.3
COc1cccc(C#Cc2ccc([C@@H]3[C@@H](CO)N(C(=O)C4CCCCC4)[C@H]3C#N)cc2)c1	4.7
COCC#Cc1ccc([C@@H]2[C@@H](CO)N3CCCCN(S(=O)(=O)c4ccc(OC)cc4)C[C@@H]23)cc1	1.6
O=C(CN1CCOCC1)N1CC(=O)N2[C@@H](CO)[C@H](c3ccc(-c4cccc(F)c4)cc3)[C@@H]2C1	-0.23
COc1ccccc1C#Cc1ccc([C@H]2[C@H](C#N)N(C(=O)C3CCCCC3)[C@H]2CO)cc1	-6.3*
COCC(=O)Nc1ccc2c(c1)C(=O)N(C)[C@@H]1CC[C@@H](CC(=O)NCCCN(C)C)O[C@H]1CO2	0.71
O=C1CNC[C@H]2[C@H](c3ccc(C4=CCCC4)cc3)[C@@H](CO)N12	1.2
CO[C@H]1CN(C)C(=O)c2ccc(NS(C)(=O)=O)cc2OC[C@@H](C)N(C(=O)CN(C)C)C[C@@H]1C	0.99
COc1cccc(C#Cc2ccc([C@H]3[C@H]4CN(C(C)=O)CC(=O)N4[C@H]3CO)cc2)c1	-7.9*
CN1C(=O)c2cc(NS(=O)(=O)c3cccc(F)c3)ccc2OC[C@@H]2O[C@H](CC(=O)NCCN3CCCCC3)CC[C@@H]21	0.48
SMILES	IDE exosite FP
CC(C)(O)C#Cc1ccc([C@@H]2[C@@H](CO)N3CCCCN(C(=O)c4ccc(F)cc4)C[C@@H]23)cc1	2.7
CCCC#Cc1ccc([C@@H]2[C@@H](CO)N3CCCCN(CC4CCOCC4)C[C@H]23)cc1	0.69
N#C[C@@H]1[C@H](c2ccccc2C2=CCCC2)[C@H](CO)N1C(=O)Cc1ccncc1	0.41
Cc1ccc(-c2ccc([C@@H]3[C@H](CO)N4C(=O)CN(C(=O)CN5CCOCC5)C[C@@H]34)cc2)cc1	-0.58
CC(=O)N1[C@H](CO)[C@H](c2ccccc2)[C@H]1CN(C(=O)c1cccc(F)c1)C(C)C	0.68
O=C(c1ccc(F)cc1)N1CC(=O)N2[C@H](CO)[C@@H](c3ccc(-c4cccnc4)cc3)[C@H]2C1	0.56
O=C(c1ccccc1)N1CC(=O)N2[C@H](CO)[C@H](c3ccc(C#Cc4ccccc4)cc3)[C@H]2C1	-5.3*
N#C[C@H]1[C@@H](c2ccccc2C2=CCCC2)[C@H](CO)N1C(=O)C1CCOCC1	-0.28
O=C(NC1CCCC1)N1CCCCN2[C@H](CO)[C@@H](c3ccc(-c4cccnc4)cc3)[C@H]2C1	-0.77
COc1ccc(C#Cc2ccc([C@H]3[C@H]4CN(C(=O)c5ccc(F)cc5)CC(=O)N4[C@H]3CO)cc2)cc1	0.98
CN1C(=O)c2cc(NS(C)(=O)=O)ccc2OC[C@H]2O[C@H](CC(=O)NCc3ccccc3)CC[C@@H]21	-1.8
CN(C)C(=O)c1ccc(-c2ccc([C@@H]3[C@H](CO)N4C(=O)CN(C(=O)C5CCCCC5)C[C@@H]34)cc2)cc1	1.5
COc1ccc(-c2ccc([C@@H]3[C@@H](CO)N4C(=O)CN(C(=O)C5CCCC5)C[C@@H]34)cc2)cc1	-0.91
O=C(C1CCOCC1)N1CC(=O)N2[C@H](CO)[C@H](c3ccc(Br)cc3)[C@H]2C1	0.69
O=C(c1ccccn1)N1CC(=O)N2[C@H](CO)[C@@H](c3ccc(C#CCc4ccccc4)cc3)[C@H]2C1	-1.9
O=C(Nc1ccc(-c2ccccc2)cc1)[C@@H]1[C@@H](CO)[C@@H]2Cn3c(cccc3=O)[C@@H]2N1CC1CCOCC1	1.3
CNC[C@@H]1Oc2ccc(NS(=O)(=O)c3ccc(OC)cc3)cc2C(=O)N([C@@H](C)CO)C[C@H]1C	0.47
O=C(Nc1ccc(F)cc1)N1CC(=O)N2[C@H](CO)[C@@H](c3ccc(-c4ccc(F)cc4)cc3)[C@H]2C1	1.4
Cn1cnc(S(=O)(=O)N[C@@H]2CC[C@@H](CC(=O)NCC3CCCCC3)O[C@H]2CO)c1	0.53
O=C(Nc1ccccc1F)N1CCCCN2[C@H](CO)[C@H](c3ccc(/C=C/c4ccccc4)cc3)[C@H]2C1	-4.9*
COc1cccc(C(=O)Nc2ccc3c(c2)C(=O)N(C)[C@@H]2CC[C@H](CC(=O)N[C@@H](C)c4ccccc4)O[C@@H]2CO3)c1	-1.3
COC(=O)c1ccc(CN2CC(=O)N3[C@H](CO)[C@@H](c4ccc(-c5ccccc5F)cc4)[C@@H]3C2)cc1	0.86
COc1cccc(NC(=O)C[C@H]2CC[C@@H]3[C@@H](COc4ccc(NC(=O)C5CC5)cc4C(=O)N3C)O2)c1	0.27
C[C@H]1CN([C@@H](C)CO)C(=O)CCCn2nncc2CO[C@@H]1CN(C)C(=O)CCC(F)(F)F	-0.45
CCCC#Cc1ccc([C@@H]2[C@H]3CN(C(=O)c4ccccn4)CC(=O)N3[C@H]2CO)cc1	2.7
SMILES	IDE exosite FP
CN(C)CC(=O)N1[C@H](CO)[C@H](c2ccccc2-c2ccccc2F)[C@@H]1C#N	-0.51
O=C(C[C@H]1C[C@H]2c3cc(NS(=O)(=O)c4ccc(F)cc4)ccc3O[C@H]2[C@H](CO)O1)NCCN1CCCCC1	1.1
CN1CCCCN2[C@@H](CO)[C@@H](c3ccc(C#Cc4ccccc4F)cc3)[C@@H]2C1	-5*
COc1ccc(C#Cc2ccc([C@@H]3[C@@H](CO)N4CCCCN(S(=O)(=O)c5ccccc5)C[C@H]34)cc2)cc1	5.6
COc1ccccc1C#Cc1ccc([C@@H]2[C@H](C#N)N(C(=O)C3CC3)[C@H]2CO)cc1	-9.3*
N#C[C@@H]1[C@H](c2ccc(-c3cncnc3)cc2)[C@H](CO)N1C(=O)Cc1ccccc1	1.5
